This is part of a sample that, as a whole, favours compounds with a hit. Of some 83,000 tested, about 20% had one in any assay.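 For each line, cells grew in 96-well plates with the test compound present at a single concentration for 48 hours.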 Unmarked numbers belong to inactive results. Activity calls are given as the source filed them. The calls were made as follows: active = growth percent below 10; inactive = the rest.
Experiments:
Assay in all cases: NCI-60 one-dose screen, 48 h (100 = growth as untreated, 0 = no growth, -100 = all killed)
Conditions in all cases: 10 µM unless noted
[1] = test system: SK-MEL-2 melanoma
[2] = test system: EKVX NSCLC
[3] = test system: SN12C renal
[4] = test system: UO-31 renal
[5] = test system: TK-10 renal
[6] = test system: ACHN renal
[7] = test system: CAKI-1 renal
[8] = test system: A498 renal
[9] = test system: CCRF-CEM leukemia
[10] = test system: MOLT-4 leukemia

Row | Compound | growth [1] | growth [2] | growth [3] | growth [4] | growth [5] | growth [6] | growth [7] | growth [8] | growth [9] | growth [10]
1 | CN(C)CCOc1ccc(-c2nc3ccc(-c4nc5ccc(N6CCN(C)CC6)cc5[nH]4)cc3[nH]2)cc1 | 25.7% | 83.6% | 63.5% | 103% | 90.7% | 111% | 89.6% | 35.3% | 85.4% | 92%
2 | O=[N+]([O-])c1cccc(-c2nc3sccn3c2-c2ccnc(NCCCNS(=O)(=O)c3cccc(F)c3)n2)c1 | -29.2% (active) | 19.1% | 18.7% | -11.6% (active) | 52.9% | 6.36% (active) | 10% | 33.7% | 3.04% (active) | -34.4% (active)
3 | O=C1C(=O)N(CCCCn2cc(CO)nn2)c2ccccc21 | 98.8% | 92.4% | 104% | 87.7% | 102% | 101% | 87.8% | 99.4% | 104% | 95.7%
4 | Cn1c(=O)c2[nH]c(C(O)C(O)C(O)C(O)CO)nc2n(C)c1=O (stereo not given) | 104% | 103% | 107% | 91.8% | 103% | 106% | 102% | 106% | 105% | 103%
5 | O=C(Cn1cc(CN2C(=O)c3ccccc3S2(=O)=O)nn1)Nc1ccc([N+](=O)[O-])cc1Cl | 91.9% | 103% | 94.3% | 82.7% | 112% | 95.3% | 91.8% | 103% | 93.4% | 96.5%
6 | C=C1CC2(OC1=O)C(=O)Nc1ccccc12 (stereo not given) | 92.5% | 74.4% | 40.5% | 19.7% | 22.3% | 7.77% (active) | 31.5% | 72.8% | 0.987% (active) | 18.7%
7 | O=C1Nc2c(ccc(Cl)c2Cl)/C1=C/c1cc(Br)c(O)c(Br)c1 | 73.2% | 47.3% | 80.2% | 60.4% | 96.7% | 70.8% | 46.8% | 48.9% | 69% | 63.8%
8 | Cc1ccc(-c2nc(/C=N/Nc3cc(C)nc4ccc(Br)cc34)c(C)o2)cc1 | 95.8% | 2.6% (active) | -83.4% (active) | -98% (active) | -17.5% (active) | -85.1% (active) | -71.5% (active) | 86.6% | -42.1% (active) | -34.7% (active)
9 | O=c1c(/C=C/c2ccco2)nnc(SCCN2CCOCC2)n1/N=C/c1ccc([N+](=O)[O-])cc1 | 106% | 81.6% | 102% | 71.3% | 154% | 99.7% | 106% | 103% | -20.4% (active) | 81.2%
10 | O=S(=O)(Nc1ccc(Cl)cc1Cl)c1ccc(-c2cnc(C3CC3)o2)cc1 | 33.3% | 38.1% | 51.4% | 53.7% | 48.4% | 53.6% | 38.8% | -21% (active) | 18.6% | 24.3%
11 | CC/C=C\C[C@H](F)C/C=C1/C(=O)C=C[C@@H]1C/C=C\CCCC(=O)OC | 41% | 31.6% | -14.4% (active) | -4.75% (active) | 50.4% | -52% (active) | 9.44% (active) | 84.8% | -21.4% (active) | -23.5% (active)
12 | CCCCCCNC(=O)Oc1ccc(/C(=C(\C)c2ccccc2)c2ccc(OCCN(CC)CC)cc2)cc1 | 86.6% | 90.5% | 73% | 28.8% | 76.1% | 88.1% | 77% | 81.7% | 40.5% | 20.3%

Reference: PubChem BioAssay (NCI)
